The source of these data is PubChem BioAssay (NCI).

What all share (test): NCI-60 one-dose screen, 48 h (100 = growth as untreated, 0 = no growth, -100 = all killed)
Settings in all cases: 10 µM unless noted

Experiment [1] has as its system T-47D breast.
Experiment [2] deals with MDA-MB-435 melanoma.
For experiment [3], the system named is SW-620 colon.
For experiment [4], the system named is MCF7 breast.
Experiment [5] relates to HCT-116 colon.
Experiment [6] has as its system HCC-2998 colon.
Experiment [7] relates to KM12 colon.
Experiment [8] deals with BT-549 breast.

The panel holds about 83,000 compounds, 20% with a hit somewhere; the sample as a whole holds those more often.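 Cells were grown in 96-well plates and exposed to the test compound at a single concentration for 48 hours; results are reported as percent growth, with values below 10 considered active.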 A number with no mark means an inactive call. Calls of active or inactive are those of the source.

For `CC1(C)CC(=O)C=C(N)C1`, the growth in experiment [1] was 141%; in experiment [2] it was 99.2%; in experiment [3] it was 96%; in experiment [4], 160%; in experiment [5], 102%; in experiment [6], 45.4%. Besides, the growth in experiment [7] was 124%.
Take `COC(=O)Cc1cc(COC(C)=O)ccc1C`: the growth in experiment [1] was 110%; in experiment [2], 116%; in experiment [3], 110%; in experiment [4], 106%; in experiment [5], 104%; in experiment [6] it was 106%. The growth in experiment [7] was 114%.
With `Cc1cc(NC(=O)c2ccccc2)c(Cl)cc1N`, the growth is 98% in experiment [1]; 97.4% in experiment [2]; 106% in experiment [3]; 84.9% in experiment [4]; 103% in experiment [5]; 102% in experiment [6]. Further, in experiment [7], the growth is 106%.
On to `NC(=S)N/N=C/c1ccc(Cl)cc1`, for which the growth in experiment [1] was 86.8%; in experiment [2], 110%; in experiment [3], 113%; in experiment [4], 93.4%; in experiment [5] it was 100%; in experiment [6], 96.2%. The growth in experiment [7] was 113%.
Consider `Cc1ccc(OC(=O)c2ccccc2)cc1`, for which the growth in experiment [1] is 108%; in experiment [2] it was 112%; in experiment [3] it was 111%; in experiment [4], 97.4%; in experiment [5], 105%; in experiment [6], 107%. Also, the growth in experiment [7] is 108%.
For `NC(CO)(CO)c1ccccc1`, the growth in experiment [1] was 99.7%; in experiment [2], 98.4%; in experiment [3] it was 96.9%; in experiment [4], 95.9%; in experiment [5] it was 101%; in experiment [6], 110%. For the same molecule, in experiment [7], the growth was 94.5%.
With `CCC(=O)Oc1ccc2ccccc2c1`, the growth in experiment [1] was 74.9%; in experiment [2] it was 101%; in experiment [3] it was 85.7%; in experiment [4], 101%; in experiment [5], 102%; in experiment [6], 88.7%. Moreover, in experiment [7], the growth was 99.6%.
As to `O=C(NCc1ccccc1)c1cccc([N+](=O)[O-])c1`, the growth is 98.4% in experiment [2]; 99.2% in experiment [3]; 97.8% in experiment [4]; 103% in experiment [5]; 108% in experiment [6]; 85% in experiment [7].
`O=S1(=O)c2ccccc2Oc2ccccc21`: the growth in experiment [8] was 113%; in experiment [2], 101%; in experiment [3], 95%; in experiment [4], 87.8%; in experiment [5], 102%; in experiment [6], 106%. Further, in experiment [7], the growth is 109%.
Consider `CC(C)C1CCC(C)C(O)C1` (stereo not given), for which the growth in experiment [2] is 93.5%; in experiment [3] it was 98%; in experiment [4], 100%; in experiment [5] it was 111%; in experiment [6] it was 109%; in experiment [7], 97.3%.
Consider `Cc1cccc(-[n+]2noc(N)n2)c1`, for which the growth in experiment [1] was 59%; in experiment [2], 83.7%; in experiment [3], 86.3%; in experiment [4], 76%; in experiment [6] it was 79%; in experiment [7] it was 70.2%.
As for `CCC(C)c1c(N)n(S(=O)(=O)c2ccc(C)cc2)oc1=O` (stereo not given), the growth in experiment [8] was 110%; in experiment [2], 107%; in experiment [3], 105%; in experiment [4], 108%; in experiment [5] it was 102%; in experiment [7] it was 104%.
On to `CC(C)C(=O)OCCOc1ccc(C(C)(C)C)cc1`, for which the growth in experiment [2] was 87.5%; in experiment [3] it was 92.2%; in experiment [4] it was 95.4%; in experiment [5] it was 105%; in experiment [7] it was 93.3%.
In the case of `OCCc1ccc(Cl)cc1`, the growth in experiment [2] was 92.3%; in experiment [3], 105%; in experiment [4] it was 93.7%; in experiment [5] it was 101%; in experiment [6] it was 110%; in experiment [7] it was 88.9%.
Regarding `CC(=O)Oc1c(Cl)cccc1-c1ccccc1`, the growth in experiment [3] is 96.4%; in experiment [4] it was 101%; in experiment [5] it was 101%; in experiment [7], 104%.
Take `CC(=O)c1ccc(C)cc1`: the growth is 120% in experiment [1]; 106% in experiment [3]; 100% in experiment [4]; 105% in experiment [5]; 105% in experiment [6]; 106% in experiment [7].
As to `Cc1ccc(C2CCCCC2)cc1Br`, the growth in experiment [2] was 100%; in experiment [3] it was 99.1%; in experiment [4], 96.9%; in experiment [5], 105%; in experiment [6] it was 105%; in experiment [7], 94.3%.
Take `CCN(C(C)=O)c1ccc([N+](=O)[O-])cc1`: the growth in experiment [8] is 117%; in experiment [2], 116%; in experiment [3] it was 98.2%; in experiment [4] it was 98.1%; in experiment [5], 109%; in experiment [6], 97.8%. In experiment [7], the growth is 103%.
With `C1C[S+]2CC[S+]1CC2`, the growth in experiment [8] was 97%; in experiment [2], 109%; in experiment [3], 101%; in experiment [4] it was 103%; in experiment [5], 104%; in experiment [6], 105%. In addition, the growth in experiment [7] was 106%.
Consider `CCCNS(=O)(=O)c1ccc(Cl)cc1`, for which the growth was 93.3% in experiment [2]; 96.2% in experiment [3]; 93.3% in experiment [4]; 103% in experiment [5]; 98.9% in experiment [6]; 99.6% in experiment [7].
As for `NNc1ncccn1`, the growth in experiment [2] is 91%; in experiment [3] it was 94.7%; in experiment [4] it was 101%; in experiment [5] it was 98.1%; in experiment [6] it was 102%; in experiment [7] it was 101%.
In the case of `C=CCS(C)(=O)=O`, the growth is 96.7% in experiment [2]; 95.4% in experiment [3]; 96.3% in experiment [4]; 94% in experiment [5]; 108% in experiment [6]; 88.3% in experiment [7].
As for `NNc1ncnc2c1ncn2C1OC(CO)C(O)C1O` (stereo not given), the growth is 42.3% in experiment [8]; 21.4% in experiment [3]; 6.39% (active) in experiment [4]; 4.61% (active) in experiment [5]; 48.9% in experiment [6]; 28.5% in experiment [7].
